Experimental data published in the supplement of paper PMC11417369.
In all, about 25,000 sequences were measured (“ln(normalized median fluorescence intensity)”: median about 9.7, highest 2% from about 11 on). This excerpt belongs to a sample that is enriched for the highest values.

Test system: PfAP2-HC AP2 domain (GST-tagged)
Assay: gcPBM binding intensity (ln(normalized median fluorescence intensity)); higher = stronger DNA binding
In short: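 GST-tagged P. falciparum DNA-binding domains, expressed in E. coli (about 25 μg on average), were applied for 1 h to an Agilent 4 × 180k array of primer-extended double-stranded 36-bp intergenic genomic probes plus negative controls. The binding buffer was 1× PBS with 1% milk, 0.2 mg/ml BSA, 0.5% salmon testes DNA and 0.03% Triton X-100. Bound protein was detected with Alexa488 anti-GST antibody and scanned at 488 nm. Binding intensity is the highest Masliner-normalised natural-log median intensity across replicate spots of either probe orientation.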

Sequence	gcPBM binding intensity (ln)
TTTTAAAAATCTATATGTACACAATACGTCTATAAA [XGTACX_site5787]	9.54
TACACATACCCATACACACGCATAGAAACATACGAA [CACACA_site5212]	10.2
ATTTATTTATGTATTTGTACGTATATATTTATGCAT [XGTACX_site5218]	9.83
TAAATACAGAAACACACACACAAATATATACATACA [CACACA_site2880]	10.5
AAGGTGGAAACAATTACACACACACTAATAAAAAAA [CACACA_site9051]	10.8
AATCCTTACGGACACACACACACGAATAAATAAAAA [CACACA_site4422]	11
AAAAAAGAAAAAAGGACACACATAAATATACACCCG [CACACA_site5590]	10.2
ATTTATATGTGGAGCAGTACGCACTCTCACAATTAA [XGTACX_site7252]	9.44
CACACGCACGAACACACACACACACGCGCACATATA [CACACA_site6304]	11
CACCCATACAGACATACACACACATATATATTAATA [CACACA_site8077]	10.2
AATGGTAATCCACATACACACACACCGACACATATA [CACACA_site8876]	11.1
TCAAGTTTATATTAACTATTTATGAAAAAAAAAAGA [CACACA_negctrl_site902]	9.38
TATTTATTTATATAAACACACATAAATATAAATATA [CACACA_site6653]	9.45
TATACAATATAAAATACACACGCACCCAAAAAAAAA [CACACA_site9174]	10.3
TACAAAATGGGGAACACACACATATATATATATATA [CACACA_site3844]	9.99
CAAACATATTAATGTACACACACCCACCCACAAACA [CACACA_site2752]	10.4
ATAAAATTTATATAAGCACACAAATATATATTTATA [CACACA_site9083]	9.7
TTTTAATTAAGACACACACACACATATAAATATGTA [CACACA_site7144]	11
TCTCATAGTAGACACACACACACACGCACATATATA [CACACA_site6916]	11.3
ATACAACAGATATATACACACATATAACAATAATAA [CACACA_site7560]	10
AATAACCACCAACACACACACATATATATATATATA [CACACA_site3540]	10.2
CGCGCACCCAGACACACACACACACCGATATATATA [CACACA_site8687]	10.9
AAAAAAAAAAAACACACACACACACTAATACATACA [CACACA_site8135]	10.6
ATAAAAAAAAGACACACACACATATATATATATATA [CACACA_site3073]	10.3
TAAATCCGCACGCACACACACATATTAATAAAAAAA [CACACA_site7800]	10.5
